We go through 22 compounds from PubChem BioAssay (Tox21).

Assay [1] concerns the target Peroxisome proliferator-activated receptor delta (Homo sapiens) (UniProt Q03181). Kind of assay: qHTS assay to identify small molecule agonists of the peroxisome proliferator-activated receptor delta (PPARd) signaling pathway (AID 743212; calls by dose curve). In outline:
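Beta-lactamase reporter readout: a ratiometric FRET signal from the LiveBLAzer substrate after 2 h at room temperature. Compound exposure at 37 °C in PPARδ-bla HEK293H cells driven by an upstream activator sequence.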
A general note: Quantitative high-throughput screening tests each substance at several concentrations.

Assay [2] can be described thus: qHTS assay to identify small molecule antagonists of the peroxisome proliferator-activated receptor delta (PPARd) signaling pathway - cell viability counter screen (AID 743213). Note: nearly all actives have a fitted effect of over 50% in size. In outline: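 Luminescence from CellTiter-Glo, added after the bla read and incubated 30 min at room temperature, gives viability of HEK293H PPARd-bla cells exposed to compounds for 17 h at 37 C with 300 nM L165041.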

Assay [3] addresses Peroxisome proliferator-activated receptor delta (Homo sapiens) (UniProt Q03181). The experiment in a line: qHTS assay to identify small molecule antagonists of the peroxisome proliferator-activated receptor delta (PPARd) signaling pathway (AID 743215; active = well fitted inhibition curve with a large enough effect in the signal ratio in the repeat runs, not every such curve was filed as active; the % refers to the signal ratio;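 note: cells stimulated with agonist L165041 at 300 nM final during compound exposure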; note: potency is the fitted concentration of half-maximal effect; for ratio activity, negative = inhibition: series mostly up to about 62 µM). In outline:
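Fluorescence from cleaved LiveBLAzer B/G FRET substrate (2 h, room temperature) reports PPARd-driven beta-lactamase in HEK293H UAS-bla cells. Cells had been treated 17 h at 37 C with compound plus 300 nM final L165041.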

A short description of assay [4]: qHTS assay to identify small molecule agonists of the farnesoid-X-receptor (FXR) signaling pathway - cell viability counter screen (AID 743218). Note: nearly all actives have a fitted effect of over 45% in size. A digest of the protocol:
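Readout: CellTiter-Glo luminescence, 30 min RT, multiplexed after the FXR-bla FRET reading. HEK 293T FXR-UAS-bla cells received compound 5 h post-plating and were incubated 16 h at 37 C.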

The nature of assay [5]: qHTS assay to identify small molecule antagonists of the farnesoid-X-receptor (FXR) signaling pathway - cell viability counter screen (AID 743221; active = well fitted cell-killing curve with a large enough effect in the repeat runs, not every such curve was filed as active; note: nearly all actives have a fitted effect of over 50% in size). A digest of the protocol:
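FXR-UAS-bla HEK 293T cells were treated with test compounds plus chenodeoxycholic acid (50 uM final) for 16 h at 37 C. Cell viability in the same wells was then read as CellTiter-Glo luminescence after 30 min at room temperature.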

The target in assay [6] is Vitamin D3 receptor (Homo sapiens) (UniProt P11473). The experiment in a line: qHTS assay to identify small molecule agonists of the vitamin D receptor (VDR) signaling pathway (AID 743222; calls by dose curve). In outline: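 Following 4 h attachment at 37C, VDR-bla cells (2,000 per well) received DMSO-dissolved compounds or controls. After 16 h incubation, LiveBLAzer B/G FRET substrate was added and fluorescence read 2 h later at room temperature.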

Assay [7] has the same target. Kind of assay: qHTS assay to identify small molecule antagonists of the vitamin D receptor (VDR) signaling pathway (AID 743223; active = well fitted inhibition curve with a large enough effect in the signal ratio in the repeat runs, not every such curve was filed as active; the % refers to the signal ratio). In outline: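 VDR-bla cells were plated, incubated 4 h at 37C, then given compound and 1alpha,25-dihydroxyvitamin D3 (3 nM final). After 16 h at 37C, LiveBLAzer B/G FRET substrate was added for 2 h at room temperature and fluorescence read.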

Assay [8] in a line: qHTS assay to identify small molecule agonists of the peroxisome proliferator-activated receptor delta (PPARd) signaling pathway - cell viability counter screen (AID 743211). Note: nearly all actives have a fitted effect of over 55% in size. Note: potency is the fitted concentration of half-maximal effect. In outline:
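PPARd-bla HEK293H cells (UAS-beta-lactamase reporter) were treated with compounds for 17 h at 37 C. Viability was then read in the same wells by CellTiter-Glo luminescence after 30 min at room temperature.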

For assay [9], the target named is Bile acid receptor (Homo sapiens) (UniProt Q96RI1). The experiment in a line: qHTS assay to identify small molecule antagonists of the farnesoid-X-receptor (FXR) signaling pathway (AID 743217; active = well fitted inhibition curve with a large enough effect in the signal ratio in the repeat runs, not every such curve was filed as active; the % refers to the signal ratio). In outline:
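FRET fluorescence after 2 h room-temperature LiveBLAzer loading gives the readout. Prior step: FXR-bla HEK 293T cells, seeded and incubated 5 h, received test compounds plus 50 uM final CDCA for 16 h at 37 °C.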

Assay [10] has the same target. The experiment in a line: qHTS assay to identify small molecule agonists of the farnesoid-X-receptor (FXR) signaling pathway (AID 743220; active = well fitted activation curve with a large enough effect in the signal ratio in the repeat runs, not every such curve was filed as active; the % refers to the signal ratio). In outline:
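FXR-UAS-bla HEK 293T cells carrying a UAS-driven beta-lactamase reporter were plated for 5 h at 37C/5% CO2, then exposed to DMSO-dissolved Tox21 10K compounds for 16 h at 37C. A LiveBLAzer B/G FRET substrate was loaded for 2 h at room temperature before fluorescence reading.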

Records with an inconclusive call do not appear. Unmarked numbers belong to inactive results. Active and inactive are the calls of the source. Unless noted, calls come from the whole dose curve; as a rule, active = well fitted curve in the direction sought with a large enough effect in the repeat runs; inconclusive = weak or mixed curves; inactive = no such curve, though single readings can be large; an effect the other way counts as inactive or inconclusive.
% is set by controls: 0 for no effect and ±100 for the full control effect.

Sequence of Bile acid receptor (Homo sapiens) (Q96RI1 whole entry, looked up): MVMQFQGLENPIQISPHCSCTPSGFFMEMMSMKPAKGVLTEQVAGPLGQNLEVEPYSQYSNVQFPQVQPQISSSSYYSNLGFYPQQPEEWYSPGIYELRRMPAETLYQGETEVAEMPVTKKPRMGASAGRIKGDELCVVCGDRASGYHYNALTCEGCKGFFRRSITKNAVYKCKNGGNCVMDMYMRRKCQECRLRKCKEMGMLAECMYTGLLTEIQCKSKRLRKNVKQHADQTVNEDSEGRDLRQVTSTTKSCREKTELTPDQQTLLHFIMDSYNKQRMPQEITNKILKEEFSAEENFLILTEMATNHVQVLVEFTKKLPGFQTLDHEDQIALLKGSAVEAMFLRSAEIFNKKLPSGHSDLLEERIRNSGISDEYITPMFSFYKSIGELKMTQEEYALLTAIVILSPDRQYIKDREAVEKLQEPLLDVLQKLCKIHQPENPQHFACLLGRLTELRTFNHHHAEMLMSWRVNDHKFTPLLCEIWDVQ
Sequence of Peroxisome proliferator-activated receptor delta (Homo sapiens) (Q03181 whole entry, looked up): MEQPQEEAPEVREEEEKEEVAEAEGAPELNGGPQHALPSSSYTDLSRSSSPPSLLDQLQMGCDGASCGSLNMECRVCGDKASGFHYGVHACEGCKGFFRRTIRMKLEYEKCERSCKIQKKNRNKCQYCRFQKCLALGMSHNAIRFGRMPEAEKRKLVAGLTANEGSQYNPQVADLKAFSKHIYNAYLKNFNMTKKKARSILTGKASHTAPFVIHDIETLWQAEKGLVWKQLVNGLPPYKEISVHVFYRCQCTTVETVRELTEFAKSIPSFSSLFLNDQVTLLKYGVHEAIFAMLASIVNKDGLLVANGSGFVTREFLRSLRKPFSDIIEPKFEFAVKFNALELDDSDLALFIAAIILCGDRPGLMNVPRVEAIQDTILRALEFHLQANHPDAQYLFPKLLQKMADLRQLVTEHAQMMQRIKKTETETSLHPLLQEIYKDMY
Sequence of Vitamin D3 receptor (Homo sapiens) (P11473 whole entry, looked up): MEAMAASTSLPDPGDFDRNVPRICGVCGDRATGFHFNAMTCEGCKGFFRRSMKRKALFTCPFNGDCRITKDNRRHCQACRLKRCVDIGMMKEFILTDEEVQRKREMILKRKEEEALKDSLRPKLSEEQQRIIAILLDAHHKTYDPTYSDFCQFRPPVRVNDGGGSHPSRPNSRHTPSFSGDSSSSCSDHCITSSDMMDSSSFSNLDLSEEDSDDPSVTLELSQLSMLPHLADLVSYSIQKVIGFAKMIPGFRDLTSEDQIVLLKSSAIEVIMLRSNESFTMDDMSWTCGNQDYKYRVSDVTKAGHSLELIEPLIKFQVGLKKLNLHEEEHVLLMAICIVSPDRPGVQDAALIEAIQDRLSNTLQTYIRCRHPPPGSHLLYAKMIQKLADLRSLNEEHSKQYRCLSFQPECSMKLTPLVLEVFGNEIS

Take `CCCCCCCCCCCCCC=O`: the activation in assay [1] is 0.125% [at 5.95 µM]. Also, the viability change, negative = cytotoxic in assay [2] was -6.97% [at 6.26 µM]; in [4], 0% [at 5.95 µM]. Moreover, the ratio activity, negative = inhibition in assay [3] is -0.712% [at 6.26 µM]. In addition, the activity change, negative = cytotoxicity in [5] is -2.35% [at 5.95 µM].

For `CCCCCOC(=O)CCCCC`, the outcome in assay [1], in assay [6] and in assay [7] was inactive. Moreover, the Potency entry in assay [2], in [3], in assay [4] and in assay [5] was “inactive” each time.

On to `NCCc1cnc[nH]1`, for which the Potency entry in assay [8], in assay [4] and in assay [5] was “inactive” in each case.

`Nc1cc(=O)[nH]c(N)n1`: the Potency entry in assay [8] and in assay [5] was “inactive” each time. For the same compound, the call in assay [9], in assay [10], in assay [6] and in [7] was inactive.

As to `CC(C)(C)c1ccc(O)c(O)c1`, the Potency in assay [8] is 25.4 µM (active); in [3], 50.7 µM (active). Besides, the Potency entry in assay [4] and in assay [5] was “inactive” each time. Besides, the outcome in assay [6] was inactive.

On to `CC(=O)N(CC(O)CO)c1c(I)c(C(=O)NCCO)c(I)c(C(=O)NCC(O)CO)c1I` (stereo unspecified), for which the call in [1], in assay [9], in assay [10], in [6] and in assay [7] was inactive. Moreover, the Potency result in assay [2], in assay [3], in [4] and in assay [5] was “inactive” in each case.

In the case of `CC(C)CCCC(C)N` (stereo unspecified), the Potency result in assay [8], in assay [4] and in assay [5] was “inactive” each time. The result in assay [6] and in assay [7] was inactive.

Turning to `COc1ccc2c(c1)CCCC2=O`, the Potency entry in assay [8], in [4] and in assay [5] was “inactive” in each case. The compound was called inactive in [9], in assay [10], in [6] and in [7].

As for `c1ccc(CC2=NCCN2)cc1`, the Potency entry in [8] and in assay [5] was “inactive” throughout. Also, the call in assay [9] and in assay [10] was inactive.

Regarding `Cc1ccc(C#N)cc1`, the compound was called inactive in assay [1], in assay [9] and in [10]. The Potency result in assay [2], in [3], in assay [4] and in assay [5] was “inactive” in each case.

With `Cn1cc(S(C)=O)c(=O)c2ccc(F)cc21` (stereo unspecified), the result in assay [1], in assay [9], in assay [10], in assay [6] and in assay [7] was inactive. Further, the Potency entry in [3], in assay [4] and in [5] was “inactive” throughout.

Turning to `COc1ccc2c(c1)c(CC(=O)OCC(=O)O)c(C)n2C(=O)c1ccc(Cl)cc1`, the Potency result in assay [2], in [4] and in [5] was “inactive” in each case.

As for `CN1CCCC1`, the Potency result in assay [2] and in assay [4] was “inactive” in each case. The compound was called inactive in [9], in [10] and in [6].

For `O=C(CCCN1CCC(O)(c2cccc(C(F)(F)F)c2)CC1)c1ccc(F)cc1`, the compound was classed as inactive in [1], in assay [9], in assay [10], in assay [6] and in assay [7]. The Potency entry in assay [3], in assay [4] and in assay [5] was “inactive” in each case.

Take `CCCCOCCOCCOCc1cc2c(cc1CCC)OCO2`: the Potency entry in assay [2], in assay [4] and in assay [5] was “inactive” in each case. Besides, the outcome in assay [9] and in assay [10] was inactive.

In the case of `C=CCCCCCCCCC=O`, the Potency result in assay [2], in assay [3] and in assay [4] was “inactive” throughout. Further, in [7], the result was inactive.

For `OC1CCCCC1c1ccccc1` (stereo unspecified), the outcome in assay [1], in assay [6] and in [7] was inactive. Besides, the Potency entry in assay [2], in assay [3] and in [4] was “inactive” each time.

For the compound `Cc1ccc(=O)n(-c2ccccc2)c1`, the Potency result in [2], in [4] and in assay [5] was “inactive” in each case. Also, the compound was classed as inactive in [6] and in [7].

Consider `O=C1CCCN1C1CCCCC1`, for which the Potency entry in [2], in [4] and in assay [5] was “inactive” in each case. For the same compound, the compound was called inactive in [9], in [10] and in assay [7].

Turning to `NS(=O)(=O)c1cc(C(=O)O)cc(N2CCCC2)c1Oc1ccccc1`, the compound was classed as inactive in assay [1], in [6] and in [7]. The Potency result in assay [2] and in assay [4] was “inactive” throughout.

On to `CCOC(=O)[C@H](CCc1ccccc1)N[C@@H](C)C(=O)N1[C@H](C(=O)O)C[C@@H]2CCC[C@@H]21`, for which the compound was classed as inactive in assay [1], in assay [6] and in [7]. Further, the Potency entry in assay [2], in [3] and in [4] was “inactive” throughout.

`CCCN1CCCC[C@H]1C(=O)Nc1c(C)cccc1C`: the compound was called inactive in assay [1], in [9], in [10] and in [7]. Further, the Potency entry in assay [3], in [4] and in assay [5] was “inactive” throughout.
